PME-1 primary = blocks human protein phosphatase methylesterase 1. inhibition, % at 5.9 µM. Q9Y570. 0.53% of 320,000 active. AID 2130. recombinant PME-1, FP-Rh probe fluorescence polarization;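 active = inhibition above the campaign mean of all compounds plus 3 SD, cut at about 26% in these data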;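 note: competitive labeling of PME-1 active site by serine hydrolase directed probe; 0% = PME-1 with DMSO and 100% = wells lacking PME-1 enzyme; inhibitors block probe labeling so polarization falls and inhibition rises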
PAD4 inh = inhibitors of human PAD4; 0.41% of 330,000 active; inhibition, % at 6.36 µM; Q9UM07; AID 485272; recombinant PAD4, RCA probe fluorescence polarization;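 active = percent inhibition above a cutoff equal to the mean of all tested compounds plus 3 SD, cut at about 15% in these data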;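 note: 0% = PAD4 with RCA probe and DMSO and 100% = probe without PAD4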
Target sequence (Q9UM07 whole entry, looked up): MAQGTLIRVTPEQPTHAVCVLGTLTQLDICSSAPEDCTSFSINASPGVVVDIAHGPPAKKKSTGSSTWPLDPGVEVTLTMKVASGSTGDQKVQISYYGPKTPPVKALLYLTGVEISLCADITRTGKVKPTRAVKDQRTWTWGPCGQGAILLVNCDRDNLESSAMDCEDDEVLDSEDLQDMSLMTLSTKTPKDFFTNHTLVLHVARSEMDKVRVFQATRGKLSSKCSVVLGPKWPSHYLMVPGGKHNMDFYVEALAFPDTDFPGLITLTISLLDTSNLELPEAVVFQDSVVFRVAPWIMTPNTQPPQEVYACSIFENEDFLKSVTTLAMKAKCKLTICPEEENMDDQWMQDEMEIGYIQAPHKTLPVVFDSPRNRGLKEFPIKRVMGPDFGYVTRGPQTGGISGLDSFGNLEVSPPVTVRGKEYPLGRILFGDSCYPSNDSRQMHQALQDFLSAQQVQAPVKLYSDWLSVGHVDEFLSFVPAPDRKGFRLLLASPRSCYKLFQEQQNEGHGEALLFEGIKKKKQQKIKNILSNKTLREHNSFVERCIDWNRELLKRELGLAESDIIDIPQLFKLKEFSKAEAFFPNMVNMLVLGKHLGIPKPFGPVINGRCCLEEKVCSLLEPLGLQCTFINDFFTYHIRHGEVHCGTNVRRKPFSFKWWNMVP
Fam108B counter = Fam108B inhibition, counter-screen for RBBP9 inhibitors | recombinant Fam108B, FP-Rh probe fluorescence polarization | inhibition, % at 9.51 µM | 0.33% of 300,000 active | AID 1947;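 active = inhibition above the screen mean inhibition plus 3 SD, computed separately per campaign, cut at about 18% in these data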;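 note: inhibitors lower polarization as less probe binds the enzyme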
GSTO1 counter = blocks human GSTO1 in RBBP9 counter-screen; P78417; recombinant GSTO1, activity-based probe fluorescence polarization; inhibition, % at 5.96 µM; 1.1% of 300,000 active; AID 1974;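 active = inhibition above the campaign mean inhibition plus 3 SD, cut at about 35% in these data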;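 note: 0% = GSTO1-1 with DMSO and 100% = wells lacking GSTO1-1 enzyme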
LYPLA1 counter = LYPLA1 (human) inhibition in PME1 counter-screen | O75608 | AID 2174 | recombinant LYPLA1, FP-Rh probe fluorescence polarization | 0.16% of 320,000 active | inhibition, % at 5.9 µM;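 active = inhibition above the mean of all tested compounds plus 3 SD, set per campaign, cut at about 14% in these data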;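 note: inhibitors block serine hydrolase probe labeling of LYPLA1 so polarization falls; 0% = enzyme with DMSO and 100% = wells lacking LYPLA1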
LYPLA2 inh = blocks human lysophospholipase 2, a PME1 counter-screen. 0.38% of 320,000 active. recombinant LYPLA2, FP-Rh probe fluorescence polarization. inhibition, % at 5.9 µM;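 active = inhibition above the screen-wide mean plus 3 SD, limit set per campaign, cut at about 26% in these data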;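 note: 0% = LYPLA2 with DMSO and 100% = wells lacking LYPLA2 enzyme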
PAD4 confirm = confirmation of human PAD4 inhibitors. shares compounds with PAD4 inh. recombinant PAD4, RCA probe fluorescence polarization. inhibition, % at 6.36 µM. 28% of 1,200 active. AID 488796;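 active = mean inhibition across replicates above the hit cutoff set by the earlier primary screen, cut at about 15% in these data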;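 note: inhibitors block active-site labeling by the probe so polarization falls; 0% = PAD4 with probe and DMSO and 100% = probe without PAD4 enzyme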
The depositor's hits bear a star; nt = no result shown. Only some compounds are listed: those with a hit (about 1.8% of all), similar ones and a draw of the others.

SMILES	PME-1 primary	PAD4 inh	Fam108B counter	GSTO1 counter	LYPLA1 counter	LYPLA2 inh	PAD4 confirm
Cc1ccc(S(=O)(=O)N2CCCCC2CCNC(=O)C(=O)Nc2ccccc2F)cc1 (stereo unspecified)	-4	2	-1	4	-2	5	nt
COc1cc(/C=C2\C(=O)N(CCC#N)N=C2C)c(Br)cc1OC(C)C	-8	71*	-1	36*	-2	8	1
COc1cc(NC(=O)c2cc(C)nc3ccccc23)cc(OC)c1OC	4	29*	1	10	-2	1	5
COc1ccccc1C1c2ccc3ccccc3c2Oc2ncn(CCN(C)C)c(=N)c21 (stereo unspecified)	-3	19*	-3	1	-3	1	1
CC(=O)Nc1ccc(Nc2nc(Cl)nc(Nc3ccc(NC(C)=O)cc3)n2)cc1	5	19*	2	5	-3	-6	1
O=C(Nc1ccc(N2CCN(C(=O)c3ccco3)CC2)c(Cl)c1)c1cccnc1	-3	1	2	1	3	11	nt
Nc1ccc(OC(=O)Nc2ccc(O)cc2)cc1	10	73*	9	59*	0	5	-11
Cc1ccc(OC2=NS(=O)(=O)c3ccccc32)cc1	2	0	-2	-1	2	-2	nt
Fc1ccc(Cn2c(SCc3ccc(F)c(C(F)(F)F)c3)nnc2C(F)(F)F)cc1	-1	23*	7	6	-3	2	-3
CC(C)CN(C(=O)C(C)N1C(=O)c2ccccc2C1=O)c1c(N)n(Cc2ccccc2)c(=O)[nH]c1=O (stereo unspecified)	0	-2	-6	-1	0	4	nt
COc1ccc(-n2c(C)cc(/C=C3\C(=N)N4N=C(CC(=O)N5CCOCC5)SC4=NC3=O)c2C)cc1	-2	-2	2	-18	-6	-1	nt
Nc1nonc1-n1nnc(C(=O)N/N=C/c2cccs2)c1-c1ccc2c(c1)OCO2	4	-3	-3	-5	2	6	nt
Nc1c(C(=O)OCC(=O)Nc2cccc([N+](=O)[O-])c2)[nH]c(=O)[nH]c1=O	nt	-11	nt	nt	nt	nt	nt
CN(C(=O)CCN1C(=O)S/C(=C\c2ccccc2)C1=O)C1CCS(=O)(=O)C1 (stereo unspecified)	-2	0	0	10	0	-4	nt
CCCC1OC23CCCCC2C(C#N)(C(=N)O3)C1(C#N)C#N (stereo unspecified)	5	17*	-1	6	4	6	6
COc1ccccc1CN(C)C(=O)COC(=O)c1c(C)noc1C	nt	-4	nt	nt	nt	nt	nt
Cc1cc2c(c(=O)o1)C(c1ccc([N+](=O)[O-])o1)C(C#N)=C(N)O2 (stereo unspecified)	12	27*	6	23	7	10	2
Cc1ccc2oc(C(=O)NCC3CCOCC3)c(C)c2c1	1	-3	-3	-4	0	3	nt
CCOC(=O)[C@H]1[C@H]2COc3cc(OC)ccc3[C@@H]2N2C(=O)c3cc(C)ccc3NC(=O)[C@@]12C	5	16*	4	2	-3	-10	9
Cc1ccc(C(=O)N2CCN(c3ccc(NC(=O)c4cccnc4)cc3)CC2)cc1	-8	0	4	5	0	17	nt
O=C(COC(=O)CNC(=O)c1ccccc1)NCCc1ccccc1	-3	-4	-3	1	-6	-7	nt
COc1ccccc1N1CCN(C(=O)CCC(=O)N2CCN(c3ccc(F)cc3)CC2)CC1	-2	23*	1	-2	3	4	8
CCOC(=O)C1=C(C)N=c2s/c(=C\c3ccc(OCC(=O)O)cc3)c(=O)n2C1c1ccc(OC(C)C)cc1 (stereo unspecified)	-12	18*	-7	-13	-7	-6	3
COc1ccc(CC(NC(C)=O)C(=O)NC2CCN(S(=O)(=O)c3ccc(NC(C)=O)cc3)CC2)c(OC)c1 (stereo unspecified)	-2	2	-2	1	-1	-8	nt
CN(C)c1ccc(/C=N/NC(=O)Cn2nnc3ccccc32)cc1	1	15*	5	1	1	5	-1
COc1ccccc1N1C(=O)CC(Nc2ccc(N3CCOCC3)cc2)C1=O (stereo unspecified)	1	24*	-2	5	2	4	2
